# High-throughput results from PubChem BioAssay.
# EPAC1 antagonist: blocks human EPAC1 exchange factor; O95398; hit rate 0.14% among 360,000; Potency, µM (top dose mostly 115 µM), without a hit: top-dose activity change, negative = inhibition, actives largely listed as inhibitors; EPAC1 GEF assay, Rap1b-BODIPY-GDP exchange fluorescence;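 note: plate controls were vehicle for no effect and positive control for full effect; nearly all actives have a fitted effect of over 50% in size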
# Target sequence (O95398 whole entry, looked up): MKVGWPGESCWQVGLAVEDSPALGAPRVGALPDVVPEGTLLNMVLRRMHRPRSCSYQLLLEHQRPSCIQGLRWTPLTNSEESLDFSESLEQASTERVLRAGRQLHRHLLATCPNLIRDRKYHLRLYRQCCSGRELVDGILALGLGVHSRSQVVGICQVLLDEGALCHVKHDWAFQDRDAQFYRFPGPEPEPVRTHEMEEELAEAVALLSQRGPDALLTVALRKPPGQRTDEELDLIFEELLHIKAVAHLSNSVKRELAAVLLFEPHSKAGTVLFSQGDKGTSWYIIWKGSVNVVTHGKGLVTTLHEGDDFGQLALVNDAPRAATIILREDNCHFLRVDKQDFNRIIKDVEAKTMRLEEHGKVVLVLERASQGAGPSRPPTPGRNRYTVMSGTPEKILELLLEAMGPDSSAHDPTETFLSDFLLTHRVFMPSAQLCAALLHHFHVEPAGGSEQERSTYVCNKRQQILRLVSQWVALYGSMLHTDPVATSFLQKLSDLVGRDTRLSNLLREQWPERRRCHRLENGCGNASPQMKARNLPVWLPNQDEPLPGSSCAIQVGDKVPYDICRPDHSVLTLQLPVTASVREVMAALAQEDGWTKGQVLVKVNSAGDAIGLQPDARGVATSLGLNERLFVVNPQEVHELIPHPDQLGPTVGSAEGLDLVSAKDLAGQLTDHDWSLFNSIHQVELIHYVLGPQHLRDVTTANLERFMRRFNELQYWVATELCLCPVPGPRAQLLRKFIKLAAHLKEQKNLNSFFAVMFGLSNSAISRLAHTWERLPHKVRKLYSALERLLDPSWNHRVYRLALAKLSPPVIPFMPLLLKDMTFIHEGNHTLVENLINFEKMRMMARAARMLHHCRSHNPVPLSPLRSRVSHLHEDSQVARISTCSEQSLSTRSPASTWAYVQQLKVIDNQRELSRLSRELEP
# EPAC2 antagonist: blocks human EPAC2 exchange factor. EPAC2 GEF exchange of Rap1B-BODIPY-GDP, fluorescence. AID 720708. Q8WZA2. hit rate 0.18% among 360,000. Potency, µM (highest dose often 114 µM), for inactives: at the top dose activity, negative = inhibition, most hits filed as inhibitors; note: % is set by controls: 0 for no effect and ±100 for the full control effect; nearly all actives have a fitted effect of over 45% in size
# EPAC1 ag: EPAC1 (human) agonism | O95398 | EPAC1 agonist qHTS, biochemical assay; response scale: 100% = response to 6.5 mM cAMP | Potency, µM (series often up to 154 µM), without a hit: top-dose activation, usual class: activators | hit rate 0.073% among 360,000 | AID 720707; note: nearly all actives have a fitted effect of over 60% in size
#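 EPAC1 100 nM, Rap1B–BODIPY-GDP 250 nM, unlabeled GDP 50 uM; compound titration; 5 min RT; kinetic read ex480/em540 at 5-min intervals ×30 min; data normalized to 6.5 mM cAMP agonist control.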
# EPAC2 agonist: agonists of human EPAC2 (RAPGEF4); Q8WZA2; EPAC2 activation, biochemical qHTS; response scale: 100% = 6.5 mM cAMP response; Potency, µM (top dose mostly 154 µM), for the others: at the top dose activation, actives largely listed as activators; hit rate 0.079% among 360,000; AID 720711; note: nearly all actives have a fitted effect of over 50% in size
#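 qHTS, titration series. 100 nM EPAC2 / 250 nM Rap1B-BODIPY-GDP / 50 uM GDP; RT; ex 480/em 540 nm, 5-min reads to 30 min. Norm. to 6.5 mM cAMP = activation.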
# USP1 inh: inhibitors of human USP1/UAF1 deubiquitinase. Potency, µM (highest dose often 57.1 µM), for inactives: top-dose activity change, negative = inhibition, usual class: inhibitors. hit rate 0.23% among 390,000. AID 743255. O94782. recombinant USP1/UAF1, Ub-Rhodamine cleavage fluorescence; note: % is set by controls: 0 for no effect and ±100 for the full control effect; nearly all actives have a fitted effect of over 60% in size
#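 Step one: compound is pinned into 1nM USP1/UAF1 in HEPES pH 7.8 buffer with TCEP. Step two: 15 min room-temperature incubation. Step three: Ub-Rho (150nM final) starts cleavage, tracked by fluorescence over six one-minute reads.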
# Starred values were filed as active, the others as inactive; ? = inconclusive; / = not tested or not shown. Compounds with a hit are over-represented: about 0.49% of the library has one in this group of screens. Calls come from the whole dose curve; as a rule, active = well fitted curve in the direction sought with a large enough effect; inconclusive = small, poorly fitted or top-dose-only effect, or another doubt; inactive = no such curve, though single readings can be large; an effect the other way counts as inactive or inconclusive. Potency is the fitted concentration of half-maximal effect.
SMILES,EPAC1 antagonist,EPAC2 antagonist,EPAC1 ag,EPAC2 agonist,USP1 inh
O=C(Nc1cccs1)Nc1ccccc1Cl,-21%,22µM*,-4%,6%,3%
O=C(COc1ccc(Cl)cc1)OCc1cc(=O)n2nc(-c3cccs3)sc2n1,/,/,/,/,-22%
Cc1cccc(-c2nc(SCC(=O)NCC3CCCO3)c3c(=O)n(C)c(=O)n(C)c3n2)c1 (configuration not stated),/,/,/,/,-21%
COc1cc2ccccc2cc1C(=O)N1CC(C)CC(C)C1 (configuration not stated),-4%,28µM*,-3%,9%,-5%
COc1ccc(NC(=S)Nc2ccc3nsnc3c2)cc1,?,?,12%,24%,5.6µM*
CC(C)=C1C(=O)NN(c2ccc(F)c(Cl)c2)C1=O,-6%,-3%,11%,4%,-25%
O=C1NC(=S)S/C1=C\c1ccc(SCc2ccccc2)o1,22µM*,?,19%,14%,-12%
CCC(C)n1c(=N)c(C#N)cc2c(=O)n3ccccc3nc21 (configuration not stated),7%,87%,-7%,56µM*,-16%
O=c1ccc(-c2ccccc2)nn1Cc1ccc(Cl)cc1,-6%,35µM*,5%,9%,-22%
CCC(=O)N1CCc2cc(OC)c(OC)cc2C1COc1ccc(F)cc1 (configuration not stated),8%,14µM*,6%,11%,-8%
O=C(Cn1c(-c2cccs2)cc2ccccc21)N1CCN(c2ccc(F)cc2)CC1,/,/,/,/,-29%
NNc1nc(C(F)(F)F)nc2ccccc12,2%,5%,4%,1%,-4%
CCOC(=O)C1=C(C)N=c2sc(=Cc3cc(Cl)c(OCC(=O)O)c(Cl)c3)c(=O)n2C1c1cccc(OC)c1 (configuration not stated),?,25µM*,18%,4%,/
COc1cc2c(cc1NC(=O)COc1cc(C)ccc1C)oc1ccccc12,/,/,/,/,-13%
COC(=O)c1ccc(-c2ccc(C(c3c(C)[nH][nH]c3=O)c3c(C)[nH][nH]c3=O)o2)cc1,-28%,-25%,13%,7%,28µM*
CC(=O)C1=C(C)OC2(O)c3ccccc3C(=O)C12O (configuration not stated),79µM*,-24%,4%,21%,8.9µM*
C1CCc2nc3c(nc2C1)CCCC3,-29%,1%,1%,7%,-8%
COc1ccc(-c2[nH]c(-c3ccc(C)cc3)nc2SCC(=O)Nc2nccs2)cc1,-6%,0%,6%,3%,-14%
O=C(O)c1cccc2cccc(-c3c4ccc(=O)c(O)c-4oc4c(O)c(O)ccc34)c12,32µM*,-28%,12%,-4%,?
N#C/C(=C/c1ccc(N2CCOCC2)o1)c1nc2ccccc2[nH]1,-7%,46%,89µM*,100µM*,25µM*
CC(C)CCNc1c(-c2cccs2)nc2ccccn12,-14%,45µM*,3%,-1%,-15%
COC(CNC(=O)c1ccc2c3c(onc13)-c1ccccc1C2=O)OC,?,?,56µM*,50µM*,18µM*
COc1ccc(N2CCN(C(=O)CCc3ccccc3OC)CC2)cc1,89µM*,1%,-172%,10%,-11%
Cn1c(=O)c(N)c2c3c(c(Br)ccc31)C(=O)c1ccccc1-2,31%,30%,112µM*,?,244%
O=[N+]([O-])c1cc([N+](=O)[O-])c2oc(-c3ccccc3)c(Br)c2c1O,25µM*,20µM*,6%,-7%,?
SMILES,EPAC1 antagonist,EPAC2 antagonist,EPAC1 ag,EPAC2 agonist,USP1 inh
Cc1ccccc1CN1C(=O)c2ccccc2S(=O)c2ccc(C(=O)NCc3ccccc3)cc21 (configuration not stated),/,/,/,/,-11%
N#Cc1c(C(F)(F)F)cc(-c2ccc(Cl)cc2)[nH]c1=O,40µM*,-9%,-15%,-2%,-17%
O=C(Nc1ccc(N2CCOCC2)c2nonc12)C1CCCC1,-11%,3%,-5%,-5%,?
CCCC[C@@H]1C[C@H]1[C@@H](NC(=O)c1ccco1)c1ccc(Cl)cc1,-19%,8.9µM*,-20%,2%,-22%
CC1(C)N([O-])c2cc([N+](=O)[O-])ccc2[N+]1=O,71µM*,?,1%,8%,25µM*
COC(=O)c1ccc(/C=C(\C#N)C(=O)NC(C)c2ccccc2)cc1 (configuration not stated),0%,1%,12%,21%,-13%
CCCCCCCCCCCCN1[C@@H](CC(=O)O)c2cc(C(F)(F)F)ccc2S1(=O)=O,79µM*,?,-39%,-12%,?
N#C/C(=C/c1ccc(N2CCCCC2)o1)C(=O)Nc1ccc2ccccc2c1,48%,19%,24%,6%,34%
COC1OC(c2ccccc2)=C(c2cnc(N)nc2)c2ccc(F)cc21 (configuration not stated),-5%,40µM*,5%,10%,/
CCS(=O)(=O)N1CCc2cc(C(=O)Nc3ccc(Br)cc3F)ccc21,/,/,/,/,-9%
CCc1ccc(C(=O)c2c(N)c(-c3nc(-c4ccc5c(c4)OCO5)cs3)c3ccccn23)cc1,/,/,/,/,-27%
COC(=O)c1ccccc1C(=O)c1cccc2ccccc12,-17%,45µM*,7%,14%,-11%
CCOc1cc(/C=C2\C(=O)N(c3nc(-c4ccc(Br)cc4)cs3)N=C2c2ccccc2)ccc1O,35µM*,3%,-5%,-14%,?
Cc1ccc(NC2=C(N3CCOCC3)C(=O)c3ccccc3C2=O)cc1,-7%,-6%,28%,20%,40µM*
O/C=c1\ccc2cccc3nc(C(F)(F)F)nc1c23,18%,82%,89µM*,?,22µM*
CCc1ccccc1NC(=O)c1ncoc1-c1ccco1,/,/,/,/,-20%
Cn1cccc1/C=C1\CC(C(C)(C)C)C/C(=C\c2cccn2C)C1=O (configuration not stated),7%,-28%,6%,-18%,11µM*
COc1ccc(/C=C\c2onc(C)c2S(=O)(=O)N2CCC(C(=O)Nc3ccc(C)cc3C)CC2)cc1,/,/,/,/,-3%
O=C(N/N=C\c1c(O)ccc2ccccc12)c1cncc(Br)c1,-8%,30%,?,?,32µM*
NC(=S)N/N=C/c1ccccc1O,8%,5%,3%,6%,-12%
Cc1ccc2nc(-c3cc(NC(=O)/C=C/c4ccccc4)ccc3Cl)oc2c1,/,/,/,/,-11%
CCOC(=O)Nc1sc(C)nc1-c1ccccc1,-1%,-6%,5%,7%,-4%
CCCN(CCC)C(=O)Cn1c(=O)c2sccc2n2c(=S)sc(-c3ccccc3)c12,-10%,50µM*,8%,-33%,-21%
